Sampled rows, rich in hits. Any-hit rate of the full collection: about 4%.
TROY NFkB inh: blocks TROY-dependent signaling in reporter cells; Q293 LMP1-TROYcd NF-kB luciferase reporter, 4 h; inhibition, % at 10 µM; 360,000 compounds, 0.98% hits; AID 1347056;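 active means compounds whose plate-normalised and pattern-corrected inhibition of the luciferase reporter signal at the single screening dose is 50% or more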
CF NFkB block: cystic fibrosis NF-kB activation inhibition. KKLEB NF-kB-GFP reporter, PAF-induced, GFP fluorescence overnight. inhibition, % at 5 µM. 360,000 compounds, 0.86% hits. AID 588850;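 active means at least 50% inhibition at 5 µM, scaled per plate between neutral and stimulator controls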;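 further: PAF is a Pseudomonas aeruginosa culture filtrate used as stimulus; plate controls were PAF-stimulated DMSO wells for no effect and unstimulated DMSO wells for full effect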
HIF-2a block: blocks HIF-2a reporter activity. 786-0 RCC cells HIF-2a reporter, luciferase luminescence, overnight. inhibition, % at 18.8 µM. 360,000 compounds, 0.72% hits. AID 624352;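 active means inhibition of the luminescence signal of 40% or more relative to plate controls, in a single-dose primary screen at 18.75 µM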
Peg3 prom inh: inhibitors of Peg3 promoter; HeLa PEG-Prom luciferase reporter, luminescence, overnight; inhibition, % at 20 µM; 360,000 compounds, 1.7% hits; AID 588405;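 active means inhibition of at least 50% at 20 µM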
TWEAK-Fn14 inh: inhibitors of TWEAK-Fn14 interaction signaling | TWEAK-stimulated Fn14 reporter cells, luciferase luminescence, 8 h | inhibition, % at 10 µM | 360,000 compounds, 2% hits; in the data active means inhibition above about 50%
KKLEB tox: reduces viability of KKLEB cystic fibrosis airway cells; activity change (cytotoxicity), % at 5 µM; KKLEB CF airway cells viability, ATPlite luminescence, overnight; stronger effect = lower value; cells stimulated with P. aeruginosa culture filtrate; 360,000 compounds, 0.36% hits; AID 602141;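 active means corrected activity change at or below -50% at 5 µM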
Mdm2 MdmX conf: confirmation of inhibitors of human Mdm2/MdmX interaction, set 2 | AID 504601 | 740 compounds, 99% hits | SaOS-2 split-luciferase Mdm2/MdmX complementation, luminescence | inhibition, % at 8 µM | shares compounds with HIF-2a block;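 active means mean inhibition of the luminescence signal across two replicates at or above 26 percent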
Target sequence (O15151 whole entry, looked up): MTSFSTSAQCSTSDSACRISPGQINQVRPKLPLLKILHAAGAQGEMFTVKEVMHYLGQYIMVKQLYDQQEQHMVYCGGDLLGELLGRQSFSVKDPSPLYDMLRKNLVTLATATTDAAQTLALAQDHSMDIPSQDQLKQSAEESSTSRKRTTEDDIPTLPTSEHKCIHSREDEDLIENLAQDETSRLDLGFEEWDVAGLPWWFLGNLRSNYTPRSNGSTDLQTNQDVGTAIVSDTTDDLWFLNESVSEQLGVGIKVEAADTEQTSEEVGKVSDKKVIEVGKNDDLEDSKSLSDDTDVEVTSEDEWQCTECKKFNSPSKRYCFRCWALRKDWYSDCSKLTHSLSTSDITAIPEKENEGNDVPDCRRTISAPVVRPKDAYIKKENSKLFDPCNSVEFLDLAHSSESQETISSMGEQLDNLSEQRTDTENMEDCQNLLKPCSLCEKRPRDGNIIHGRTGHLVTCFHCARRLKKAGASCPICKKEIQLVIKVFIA
Target sequence (Q00987 whole entry, looked up): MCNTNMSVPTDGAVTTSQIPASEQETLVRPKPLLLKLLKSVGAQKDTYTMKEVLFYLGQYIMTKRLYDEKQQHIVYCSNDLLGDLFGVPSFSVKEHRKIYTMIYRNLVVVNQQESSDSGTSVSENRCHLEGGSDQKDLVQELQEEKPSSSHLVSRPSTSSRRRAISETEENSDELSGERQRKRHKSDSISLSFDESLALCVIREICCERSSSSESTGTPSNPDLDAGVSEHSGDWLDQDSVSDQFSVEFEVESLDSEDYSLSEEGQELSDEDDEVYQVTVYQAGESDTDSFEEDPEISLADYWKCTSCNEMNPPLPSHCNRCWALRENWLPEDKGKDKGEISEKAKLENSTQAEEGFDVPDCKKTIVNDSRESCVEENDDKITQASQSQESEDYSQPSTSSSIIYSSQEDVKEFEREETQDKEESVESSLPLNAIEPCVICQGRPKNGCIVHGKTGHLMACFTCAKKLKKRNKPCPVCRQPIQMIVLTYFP
HIF-2a conf: confirmation of HIF-2a inhibitors | shares compounds with HIF-2a block | 786-0 RCC cells, HIF-2a luciferase reporter luminescence, overnight | inhibition, % at 18.8 µM | 1,800 compounds, 56% hits | AID 651580;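 active means mean inhibition across four replicates of at least 40 percent at the single tested concentration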
HIF-1a counter: counter-screen for HIF-2a inhibitors: HIF-1a inhibition in MiaPaCa-2 cells | MiaPaCa-2 HIF-1a luciferase reporter, desferoxamine, overnight | shares compounds with HIF-2a block | 1,800 compounds, 72% hits | inhibition, % at 18.8 µM | AID 651589;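 active means mean inhibition of the reporter signal across four replicates at the single tested dose of 50% or more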
Numbers without * were called inactive.

`O=C(O)CN1C(=O)/C(=C\c2cc([N+](=O)[O-])ccc2OCc2ccccc2Cl)SC1=S` gave TROY NFkB inh 5, CF NFkB block 11, HIF-2a block 1, Peg3 prom inh -3, TWEAK-Fn14 inh 16 and KKLEB tox 2.
O=C(NCc1ccco1)C1CCN(C(=O)c2ccc(Cl)cc2Cl)CC1 was read as TROY NFkB inh -6, CF NFkB block -8, HIF-2a block 7, Peg3 prom inh 9, TWEAK-Fn14 inh 10 and KKLEB tox -5.
For O=[N+]([O-])c1ccc(N2CCN(Cc3ccc(Br)o3)CC2)cc1 the results were TROY NFkB inh -7, CF NFkB block 0, HIF-2a block 6, Peg3 prom inh 39, TWEAK-Fn14 inh 29 and KKLEB tox -10.
COc1cccc(N2CC(C)Cn3c2nc2c3c(=O)[nH]c(=O)n2C)c1 (stereo not given) was read as TROY NFkB inh 1, CF NFkB block -6, HIF-2a block 0, Peg3 prom inh 7, TWEAK-Fn14 inh -12 and KKLEB tox 2.
Screening COc1ccc(NC(=O)c2ccccc2)cc1NS(=O)(=O)c1ccc(F)cc1 returned TROY NFkB inh 3, CF NFkB block -8, HIF-2a block 11, Peg3 prom inh 20, TWEAK-Fn14 inh -12 and KKLEB tox 2.
CC(C)(C)N(Cc1ccc2c(c1)OCO2)C(=O)/C=C\S(=O)c1ccccc1 (stereo not given) was read as TROY NFkB inh 28, CF NFkB block 43, HIF-2a block 69*, Peg3 prom inh 99*, TWEAK-Fn14 inh 88*, KKLEB tox -19, HIF-2a conf 54* and HIF-1a counter 80*.
Screening N#Cc1c(NCCCO)nc(-c2ccccc2)c2c1CCCC2 returned TROY NFkB inh -9, CF NFkB block 19, HIF-2a block 11, Peg3 prom inh 17, TWEAK-Fn14 inh -28 and KKLEB tox -11.
C=CCn1nc(C(=O)Nc2ccc(OC)cc2)cc1-c1sc(NC(=O)c2ccccc2)nc1C was read as HIF-2a block -21.
For CC(=O)Nc1ccc(NC(=O)C2CC(=O)N(c3cccc(C)c3C)C2)cc1 (stereo not given) the results were TROY NFkB inh 6, CF NFkB block 4, HIF-2a block 8, Peg3 prom inh 3, TWEAK-Fn14 inh -5 and KKLEB tox 6.
For Cc1cc(C)c2sc(N(CCCN(C)C)C(=O)c3ccc(S(=O)(=O)N4CCc5ccccc5C4)cc3)nc2c1 the results were TROY NFkB inh 24, CF NFkB block 48, HIF-2a block 63*, Peg3 prom inh 96*, TWEAK-Fn14 inh -261, KKLEB tox -78*, HIF-2a conf 57* and HIF-1a counter 100*.
For COCCn1c(C)cc(C(=O)COc2cccnc2[N+](=O)[O-])c1C the results were TROY NFkB inh -5, CF NFkB block -3, HIF-2a block 51*, Peg3 prom inh 65*, TWEAK-Fn14 inh -7, KKLEB tox 9, HIF-2a conf 65* and HIF-1a counter 71*.
Screening CCCn1c(CC)nc([N+](=O)[O-])c1S(=O)(=O)c1ccccc1 returned TROY NFkB inh 48, CF NFkB block 52*, HIF-2a block 46*, Peg3 prom inh -1, TWEAK-Fn14 inh 1, KKLEB tox -27, HIF-2a conf 29 and HIF-1a counter 47.
Screening Cc1ccccc1N(CC(=O)NCc1ccccc1)C(=O)CCC(=O)Nc1nccs1 returned TROY NFkB inh 11, CF NFkB block -7, HIF-2a block 4, Peg3 prom inh 16, TWEAK-Fn14 inh -6 and KKLEB tox 2.
Screening CN(C)c1ncnc2c1ccn2C1OC(CO)C(O)C1O (stereo not given) returned TROY NFkB inh -58, CF NFkB block 36, HIF-2a block 44*, Peg3 prom inh 8, TWEAK-Fn14 inh -15, KKLEB tox -63*, HIF-2a conf 34 and HIF-1a counter 27.
For NNC(=O)CCN1CCCCC1 the results were TROY NFkB inh 70*, CF NFkB block -3, HIF-2a block 69*, Peg3 prom inh -6, TWEAK-Fn14 inh 86*, KKLEB tox -3, HIF-2a conf 3 and HIF-1a counter -1.
`Cc1nn(-c2ccccc2)c(Cl)c1CN(C(=O)CCl)c1cccc2ccccc12` gave TROY NFkB inh 1, CF NFkB block 32, HIF-2a block 62*, Peg3 prom inh 95*, TWEAK-Fn14 inh 77*, KKLEB tox 1, Mdm2 MdmX conf 103*, HIF-2a conf 73* and HIF-1a counter 106*.
`O=C(O)c1ccc(NC2=C(Cl)C(=O)c3ccccc3C2=O)cc1` gave TROY NFkB inh 42, CF NFkB block 92*, HIF-2a block 94*, Peg3 prom inh 109*, TWEAK-Fn14 inh 43, KKLEB tox -89* and Mdm2 MdmX conf 101*.
CCC(=O)OCCNc1cc(Sc2nc3ccccc3s2)c2nonc2c1[N+](=O)[O-] was read as TROY NFkB inh 9, CF NFkB block -6, HIF-2a block 53*, Peg3 prom inh 99*, TWEAK-Fn14 inh 18, KKLEB tox 15, HIF-2a conf 36 and HIF-1a counter 61*.
Screening CC1CCc2nc(NC(=O)c3ccco3)sc2C1 (stereo not given) returned TROY NFkB inh 66*, CF NFkB block -18, HIF-2a block 43*, Peg3 prom inh 18, TWEAK-Fn14 inh 96*, KKLEB tox -31, HIF-2a conf 72* and HIF-1a counter 88*.
Cc1cc(NC(=O)CCN2C(=O)/C(=C/c3ccccc3Cl)SC2=S)no1 was read as TROY NFkB inh 2, CF NFkB block 14, HIF-2a block 0, Peg3 prom inh 9, TWEAK-Fn14 inh -28 and KKLEB tox -15.
For O=C(CSc1nnnn1-c1ccccc1)Nc1ccccc1 the results were TROY NFkB inh 5, CF NFkB block -4, HIF-2a block -8, Peg3 prom inh -1, TWEAK-Fn14 inh -22 and KKLEB tox 2.
Screening OCCCNc1c2ccccc2nc2ccccc12 returned TROY NFkB inh -121, CF NFkB block -126, HIF-2a block 6, Peg3 prom inh 104*, TWEAK-Fn14 inh -17, KKLEB tox 6 and Mdm2 MdmX conf 97*.
